Reference: PubChem BioAssay AID687014 (The Scripps Research Institute Molecular Screening Center, 2013)
Among all 370,000 compounds or so, about 6,800 (1.8%) were called active. The entries come from a sample that favours actives as a whole. Values without a mark were called inactive.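 How the source made its calls: active means activation above a cutoff set at the mean of all screened compounds plus 3 SD (cut at about 10% in these data); inactive means the rest.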

system: Nuclear hormone receptor DAF-12 (Heterodera glycines), GAL4 fusion; experiment: H. glycines DAF-12 receptor agonists, primary screen, cell-based, luminescence, HEK293, GAL4 fusion, UAS-luciferase (AID 687014); details: HEK293 GAL4-hgDAF12 UAS-luciferase reporter, agonist luminescence; at 6.8 µM; hits give high values; normalized to butyrate control;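 further: 0% = DMSO wells and 100% = sodium butyrate wells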

| SMILES | activation |
| --- | --- |
| CSc1nc2nc3c(c(=O)n2[nH]1)CCC3 | -0.35% |
| C/C(=N/NC(=O)c1ccn(C)n1)c1ccncc1 | 7.12% |
| COc1ccc(S(=O)(=O)Nc2ccc3c(c2)C(=O)N([C@H](C)CO)C[C@H](C)[C@@H](CN(C)C)OCCCC[C@H](C)O3)cc1 | -1.86% |
| Cn1cnc(C(F)(F)F)c1-c1ccc([N+](=O)[O-])cc1 | 0.97% |
| CCS(=O)(=O)n1nc(-c2ccc(OC)cc2)nc1SC | 2.82% |
| O=C(O)c1ccccc1CSc1nc2ccccc2s1 | 10.6% (active) |
| Brc1ccc(C2CC(c3ccccc3)=Nc3ccccc3N2)cc1 (stereo not given) | 17.3% (active) |
| O=C(COC(=O)CNC(=O)c1ccccc1F)NCC(F)(F)F | -2.85% |
| COc1ccc(C(=O)NNC(=O)c2cnccn2)cc1[N+](=O)[O-] | 2.33% |
| O=C1CC[C@@H]2CC3(C[C@@H]4CCN1[C@H]24)Nc1cc([N+](=O)[O-])ccc1NC3=NC1CCCCC1 (stereo not given in full) | 0.54% |
| CSCC[C@H](NC(=O)OC(C)(C)C)C(=O)N/N=C/c1cc2ccc(C)cc2nc1Cl | -1.8% |
| O=C(NC1=CC(=O)c2ccccc2C1=O)c1ccccc1 | -6.53% |
| O=c1c2cc([N+](=O)[O-])ccc2nc2n1CCC2 | -2.97% |
| CC(C)CC1NC(=O)c2cc(Cl)ccc2-n2c1nc1ccccc1c2=O (stereo not given) | -4.04% |
| CC(C)(C)c1ccc(/C=C/C(=O)NCCCn2ccnc2)cc1 | 3.86% |
| COc1cccc(CC(=O)N2CCN(C(=O)C(=O)c3cccc(C(F)(F)F)c3)CC2)c1 | -0.52% |
| CCC(C)(C)C1CCC(=NNC(=O)c2ccc(Br)o2)CC1 (stereo not given) | 7.56% |
| CC(=O)C1(C(=O)Nc2nccs2)CC(c2ccccc2C(F)(F)F)=NO1 (stereo not given) | 0.67% |
| Cc1c(C(=O)Nc2ccccc2)sc2nc3n(c(=O)c12)CCCCC3 | 10.5% (active) |
| CC(C)N1CCCCC(NC(=O)c2ccc3ccccc3c2)C1=O (stereo not given) | -0.24% |
| COc1cccc(C(O)Cc2nc3ccccc3n2C)c1OC (stereo not given) | 3.91% |
| COC(=O)[C@]12C[C@H](CC(=O)NCCc3ccccc3OC)C(=O)N(Cc3ccccc3)C1=C[C@H](C(C)C)O[C@@H]2C1CC1 | -1.92% |
| CC(C)(C)C(c1nc2ccccc2[nH]1)n1c(Cc2csc3ccccc23)nc2ccccc21 (stereo not given) | 6.72% |
| O=C(Nn1c(SCc2ccc([N+](=O)[O-])cc2)nc2ccccc2c1=O)c1ccc(F)cc1 | 16.4% (active) |
| O=C(Nc1cccc(Cl)c1)c1cncn1-c1ccc(F)cc1 | 1.29% |
